About 79,000 compounds went through this panel and 15% of them were active in at least one assay; those are over-represented in the sample as a whole. Cut-off read from the data, not from the text of the source: active = growth inhibition above about 70%; inactive = the rest.
Tests used:
[1] = NCI Yeast Anticancer Drug Screen. Data for the rad50 strain (AID 155);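 note: 0% = growth of vehicle-only cultures of the same strain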; conditions: S. cerevisiae rad50 strain growth inhibition; at 50.0 µM; hits give high values
How it was run: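 Cells are treated with compound, grown, and their growth is then scored against vehicle-only cultures of the same repair-deficient yeast strain.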

[2] = NCI Yeast Anticancer Drug Screen. Data for the mec2-1 strain (AID 157); conditions: S. cerevisiae mec2-1 strain, at 50.0 µM, hits give high values
How it was run: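 Growth inhibition is read against vehicle-treated controls after compound exposure of the mec2-1 yeast strain, which is defective in DNA damage repair or cell cycle control.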

[3] = NCI Yeast Anticancer Drug Screen. Data for the sgs1 mgt1 strain (AID 161);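 note: 0% = growth of cultures given vehicle only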; conditions: S. cerevisiae sgs1 mgt1 strain, at 50.0 µM, hits give high values
How it was run: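 Yeast cells carrying a defined DNA-repair defect were exposed to test compounds. Growth inhibition was measured relative to vehicle-treated controls.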

[4] = NCI Yeast Anticancer Drug Screen. Data for the cln2 rad14 strain (AID 165);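 note: 0% = growth equal to vehicle treated cultures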; conditions: S. cerevisiae cln2 rad14 strain, at 50.0 µM, hits give high values
How it was run: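 Growth inhibition, relative to vehicle-treated controls, is the read-out. The test organism is a yeast strain with defined genetic alterations, cln2 rad14.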

[5] = NCI Yeast Anticancer Drug Screen. Data for the bub3 strain (AID 167); conditions: S. cerevisiae bub3 mutant strain, at 50.0 µM, hits give high values
How it was run: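 Part of a panel of yeast mutants defective in DNA damage repair or cell cycle regulation. Each strain is grown with compound, and inhibition is calculated relative to solvent-treated cultures.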

[6] = NCI Yeast Anticancer Drug Screen. Data for the mlh1 rad18 strain (AID 175); conditions: S. cerevisiae mlh1 rad18 strain growth inhibition; at 50.0 µM; hits give high values
How it was run: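 Cells of a genetically altered yeast strain, deficient in DNA damage repair, were treated with compound. Their growth was then compared with that of vehicle-treated cultures to give inhibition.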

Measured: growth inhibition

CCN(CC)C(=O)c1ccccc1C
inactive: [1] 17.2% | [2] -2.65% | [3] -9.7% | [4] 6.7% | [5] -3.85% | [6] 0.45%

CCCCCCCCCCCCCC(=O)OCC(=O)c1ccc(-c2ccccc2)cc1
inactive: [1] 23.1% | [2] 4.2% | [3] 32.5% | [4] 29.9% | [5] 11.4% | [6] 27.8%

CCOC(=O)C1C(c2ccc(Cl)cc2Cl)NC(c2ccc(C)cc2)C(C(=O)OC)S1(=O)=O (stereo unspecified)
inactive: [1] 13% | [2] -9.8% | [3] -8.85% | [4] 27.3% | [5] -5.1% | [6] 27.1%

O=C(c1ccccc1)[n+]1ccc2ccccc2c1
inactive: [1] -19.1% | [2] -21.2% | [3] -4.35% | [4] 0.45% | [5] -6.25% | [6] -13.1%

CSCCC(NC=O)C(=O)O (stereo unspecified)
inactive: [1] -0.65% | [2] -5.35% | [3] 7.9% | [4] 1.05% | [5] 5.75% | [6] 3.8%

Cc1ccc(/C(C#N)=C/c2ccccc2)cc1
inactive: [1] 32.8% | [2] 26.4% | [3] 21% | [4] 19.6% | [5] 18.8% | [6] 9.65%

O=[N+]([O-])C(Cl)C(Cl)C(Cl)=C(Cl)Cl (stereo unspecified)
inactive: [1] 23.9% | [2] 17.1% | [3] 51% | [4] 35.8% | [5] 60.8% | [6] 52.2%

Cc1ccc(S(=O)(=O)CN2C(=O)C(c3ccccc3)(c3ccccc3)C23OC(c2ccc(Cl)cc2)=CC3=O)cc1 (stereo unspecified)
inactive: [1] -2.35% | [2] -7.7% | [3] -5.7% | [4] -20.1% | [5] -35.7% | [6] -21.9%

CN1COc2c3c(c4ccccc4c2C1)CN(C)CO3
inactive: [1] 7.1% | [2] 2.35% | [3] 1.2% | [4] -16.9% | [5] 6.35% | [6] -0.3%

Nc1nc2nc(C(=O)O)c(=S)[nH]c2c(=O)[nH]1
inactive: [1] 11.1% | [2] 3.8% | [3] 1.9% | [4] -10.9% | [5] 7.6% | [6] -8.25%

O=[N+]([O-])c1ccc(N/N=C2/C(=C/c3cccc4ccccc34)CCc3ccccc32)c([N+](=O)[O-])c1
inactive: [1] -13.6% | [2] -16.3% | [3] -20.8% | [4] -32.5% | [5] 37.5% | [6] -19.6%

O=C1C(Cl)=C(NC(CO)(CO)CO)C(=O)c2ccccc21
inactive: [1] 4.7% | [2] 16.6% | [3] -6.05% | [4] 1.6% | [5] 8.45% | [6] 8.15%

CC(=O)OCC1OC(Oc2ccccc2)C(OC(C)=O)C(OC(C)=O)C1OC(C)=O (stereo unspecified)
inactive: [1] -3.4% | [2] -5.3% | [3] -0.05% | [4] 12.4% | [5] -4.1% | [6] -10.7%

O=[N+]([O-])c1ccc(OC2OC(CO)C(O)C(O)C2O)cc1 (stereo unspecified)
inactive: [1] 31.2% | [2] -0.45% | [3] -4.7% | [4] 5.1% | [5] 24% | [6] 10.2%

N#Cc1ccc(S(=O)(=O)c2ccc(C#N)cc2)cc1
inactive: [1] 1% | [2] -17.6% | [3] 11.3% | [4] 24.4% | [5] 12% | [6] -19.4%

N#CC12CC3CC(CC(C3)C1)C2
inactive: [1] -3.9% | [2] -1.5% | [3] -15% | [4] -45% | [5] -9.3% | [6] 4.35%

O=c1[nH]c(=O)n(C2CC(O)C(CO)O2)cc1OCC1CCCCC1 (stereo unspecified)
inactive: [1] -33.9% | [2] -4.8% | [3] -13.3% | [4] 1.85% | [5] -14.4% | [6] -19.9%

c1ccc(CCN2CCN=C2Cc2ccccc2)cc1
inactive: [1] 13.8% | [2] 8% | [3] 0.95% | [4] -32.8% | [5] -27.1% | [6] 9.3%

O=C(N/N=C/c1cccc(C(F)(F)F)c1)c1ccncc1
inactive: [1] 12.8% | [2] 6.7% | [3] 11.1% | [4] -15.7% | [5] 8.05% | [6] 5.85%

c1ccc(COc2ccc(CC3SCCCS3)cc2)cc1
inactive: [1] -30.5% | [2] -35.8% | [3] -10.4% | [4] 24.9% | [5] 16.6% | [6] -7.5%

C=C1C(=O)C23C(O)CC4C5(C)CCCC4(C(O)OC5)C2C(OC(C)=O)CC1C3O (stereo unspecified)
inactive: [1] 10.3% | [2] 8.45% | [3] 11.4% | [4] 10.1% | [5] -7.3% | [6] 0.75%

c1ccc2c(c1)nc(NC1CCCC1)c1[nH]c(C3CCCC3)nc12
inactive: [1] -26.1% | [2] -36.6% | [3] -56.9% | [4] -10.3% | [5] -29.2% | [6] -50%

Cc1ccccc1N1C(=O)[N+]2(CCCCC2)N=C1[O-]
inactive: [1] -11.1% | [2] 2.2% | [3] -13.3% | [4] -42.5% | [5] -3.9% | [6] -12.6%

C(=Nc1ccc(SSc2ccc(N=Cc3ccc4c(c3)OCO4)cc2)cc1)c1ccc2c(c1)OCO2
inactive: [1] 18.8% | [2] 0.05% | [3] -0.95% | [4] -8.55% | [5] 8.75% | [6] 17.2%

CN1C(=O)N(C)C(N2CCCC2)c2c1nc1ccccn1c2=O (stereo unspecified)
inactive: [1] -11.7% | [2] -30.8% | [3] -41.8% | [4] 5.15% | [5] -5% | [6] -29.4%

O=[N+]([O-])c1ccc2[nH]c3nc4ncccc4nc3c2c1
inactive: [1] -3.4% | [2] 3.35% | [3] 4.7% | [4] -20.1% | [5] 0.25% | [6] 0.7%

CC(NCCNC(C)c1ccccc1)c1ccccc1 (stereo unspecified)
inactive: [1] 6.65% | [2] -22.3% | [3] -1.25% | [4] -35.1% | [5] 1.85% | [6] 8.45%

CCN(CC)c1ccc(Br)cc1
inactive: [1] 32.9% | [2] 4% | [3] 4.55% | [4] -2.5% | [5] 14.2% | [6] 33.9%

CCC(CC)C(O)(C(=O)O)C(CC)CC
inactive: [1] 14.1% | [2] 13.7% | [3] 3.95% | [4] 3.3% | [5] 8.5% | [6] 32.8%

O=C(OC1CCCCC1)C(=O)OC1CCCCC1
inactive: [1] 3.3% | [2] -2.3% | [3] 1.35% | [4] -37.2% | [5] -5.45% | [6] 14%

NNC(=S)N/N=C/c1ccco1
inactive: [1] -9.6% | [2] -9.7% | [3] -29.4% | [4] -19.2% | [5] -8.7% | [6] -14.2%

CC(O)C(O)C(O)C(O)C(/C=N/Nc1ccccc1)=N/Nc1ccccc1 (stereo unspecified)
inactive: [1] 3.75% | [2] -14% | [3] 8.1% | [4] -9.95% | [5] 0.25% | [6] 22.8%

COc1ccccc1Nc1nc2c([nH]1)c(=O)n(C)c(=O)n2C
inactive: [1] -33.9% | [2] -15.2% | [3] -41.9% | [4] -32.8% | [5] -4% | [6] -5.85%

Cc1cc(Cc2ccc(NC(=O)N3CC3)c(C)c2)ccc1NC(=O)N1CC1
inactive: [1] -2.95% | [2] -8.25% | [3] -6.8% | [4] 0.25% | [5] 10.8% | [6] -18.9%

CC(C)=NNC(=O)c1ccccc1O
inactive: [1] 33.9% | [2] -7.7% | [3] 3.5% | [4] 2.3% | [5] 1.65% | [6] -10.2%

C/C(=N\NC(N)=S)c1ccc(/C(C)=N/NC(N)=S)cc1
inactive: [1] -44.6% | [2] -0.25% | [3] 0.8% | [4] -13.2% | [5] -1.2% | [6] -19.6%

O=C(Cl)C=Cc1ccc([N+](=O)[O-])cc1 (mixture of isomers)
inactive: [1] 4.7% | [2] 6.7% | [3] -0.25% | [4] -6.65% | [5] 2.15% | [6] 1.95%

CCOC(=O)c1ccc(NN=NC(C)(C)C)cc1
inactive: [1] 10.8% | [2] -8.5% | [3] -15.2% | [4] -29.2% | [5] -7.3% | [6] -11.1%

C=CCN(CC=C)CNC(C)=O
inactive: [1] -9.7% | [2] -14.7% | [3] -8.4% | [4] -17% | [5] -7.55% | [6] -10.8%

CNC(=O)c1ccccc1N
inactive: [1] 1.75% | [2] -6.95% | [3] -11.7% | [4] -84.2% | [5] 1.05% | [6] -17.2%

O=C(CNCc1ccccc1)NC(Cc1ccccc1)c1ccccc1 (stereo unspecified)
inactive: [1] 8.15% | [2] -14.3% | [3] 0.35% | [4] 16.9% | [5] 13.4% | [6] 20.9%

From PubChem BioAssay (NCI)
